Screening data deposited in PubChem BioAssay by several laboratories.
Most compounds without a hit are left out; they make up all but 7.8% or so of the library.
Cav32 inh: blocks human Cav3.2 T-type calcium channel; 100,000 compounds, 4% hits; Cav3.2-expressing cells, Fluo-4 calcium fluorescence FDSS; active compounds read low; AID 449739; O95180; B-score at 10 µM;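 active means single-dose well whose peak fluorescence ratio is a statistical outlier from its plate by either plate-standardised score or position-corrected B-score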
PostGolgi yeast: growth inhibition of a yeast mutant, post-Golgi transport screen | post-Golgi transport phenotypic cell assay | inhibition, % at 10 µM | 98,000 compounds, 0.9% hits;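 further: yeast cells grown in 1536-well plates; yeast grown about 18 h at 30C before absorbance read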
sEH activator: soluble epoxide hydrolase (human) activation; AID 717; purified human sEH enzymatic activity, activator screen; activation, % at 2 µM; 91,000 compounds, 0.04% hits; in the data active means activation above about 37%
PostGolgi ctrl: inhibits growth of the yeast control strain; inhibition, % at 10 µM; 98,000 compounds, 5% hits; efflux-deficient yeast background strain, growth absorbance A615, 16 h
sEH inh: inhibitors of human soluble epoxide hydrolase; P34913; recombinant human sEH enzymatic activity assay; inhibition, % at 2 µM; 91,000 compounds, 0.34% hits; in the data active means inhibition above about 80%
Each line names hits and unclear results; the compound was inactive in the other large screens. Unless noted, no stated cut-off is given here; in the data, active means inhibition above about 30%; inactive means the rest.

Cc1cc2nc(C)n(CCCNC(=O)Nc3cccc4ccccc34)c2cc1C	none
CC(C)CCn1c(=O)c2ccccc2c2ccccc2c1=O	none
CCc1nnc(NC(=O)CN2CCN(c3nc(-c4ccccc4)cs3)CC2)s1	PostGolgi ctrl 42
O=C(NC12CC3CC(CC(C3)C1)C2)N1CC2Cc3cccc(=O)n3C(C2)C1 (centres undefined)	sEH inh 86.2
COc1ccc(/C=N/c2oc(-c3ccccc3)cc2C#N)cc1OC	none
CCn1c(C(=O)NC(C)c2ccc3c(c2)OCCO3)cc2sccc21 (centres undefined)	Cav32 inh -5.1
O=S(=O)(Nc1ccc(-n2cccc2)cc1)c1ccc(Cl)cc1Cl	PostGolgi ctrl 67.5
Clc1ccc(Nc2ccc(-n3ccnc3)nn2)cc1Cl	PostGolgi ctrl 34
COc1ccc(N2CCN(C(=O)CSc3nnc4n3C(C)(C)Cc3ccccc3-4)CC2)cc1	none (no result: Cav32 inh)
CN1CCN(C(=O)CN(c2cc(C(F)(F)F)ccc2Cl)S(C)(=O)=O)CC1	none (no result: Cav32 inh)
CS(=O)(=O)N(CCc1ccccc1)CC(=O)N1CCc2ccccc2C1	none
CCOC(=O)c1c(C)oc2c1c(C=NCC1CCCO1)c(O)c1ccccc12 (centres undefined)	none (no result: Cav32 inh)
CC1(C)C(=O)NCCN1C(=O)CCC(=O)O	none (no result: PostGolgi yeast, PostGolgi ctrl)
Cc1c(Cl)cccc1NC(=S)NN1CCOCC1	none
Cc1cc(N2CCN(c3ccccc3)CC2)nc(N)n1	none (no result: PostGolgi yeast, PostGolgi ctrl)
COc1ccc(S(=O)(=O)n2nc(OC(C)=O)cc2N(C(C)=O)C(C)=O)cc1	none (no result: PostGolgi yeast, sEH activator, PostGolgi ctrl, sEH inh)
COc1ccc(-c2cc(C(F)(F)F)nc(N3CCOCC3)n2)cc1	none
Cc1ccc(C2CN(C)C3(C(=O)Nc4ccccc43)C23COc2ccccc2C3=O)cc1 (centres undefined)	PostGolgi ctrl 80.4 (no result: Cav32 inh)
CC(C)CC(=O)Nc1ccccc1-c1nnn(CC(=O)N2CCOCC2)n1	none
C=CCn1c(N)c(C(=O)OC(C)(C)C)c2nc3ccccc3nc21	none
CC(C)(C)c1ccc(C(=O)N2CCC(C(=O)NCCC3=CCCCC3)CC2)cc1	Cav32 inh -5, sEH inh 86
Cc1cc(N2CCCC2)ccc1/C=N/n1cnnc1	none
O=C1N[C@@H](Cc2cn(S(=O)(=O)c3c(F)c(F)c(F)c(F)c3F)c3ccccc23)C(=O)N[C@H]1Cc1ccccc1	none (no result: PostGolgi yeast, sEH activator, PostGolgi ctrl, sEH inh)
Cc1ccc(NC(=O)CSc2nnc(-c3cccs3)n2Cc2ccco2)cc1	none
COc1ccc([N+](=O)[O-])cc1/C=N/NC(=O)/C(=C\c1cccs1)NC(=O)c1ccccc1	none
COc1ccc(S(=O)(=O)Cc2ccccc2)cc1N	none (no result: sEH activator, sEH inh)
C=CCSC(=C(C#N)C#N)c1cc2c([nH]1)CCCC2	Cav32 inh -6.3
CC(C)(C)N1CC(c2nc3ccccc3n2CCOc2ccccc2)CC1=O (centres undefined)	Cav32 inh -3.9
O=C(CN1CCN(S(=O)(=O)c2ccc(Br)cc2)CC1)Nc1ccccc1F	PostGolgi ctrl 54 (no result: sEH activator, sEH inh)
FC(F)(F)c1cnc(Sc2nc3nccc(-c4ccc(Cl)cc4)n3n2)c(Cl)c1	PostGolgi ctrl 39.2 (no result: Cav32 inh)
O=c1c(O)c(-c2cccs2)oc2ccccc12	Cav32 inh -3.8
COc1ccc(C2CC(=O)N3CN(c4ccccc4F)CSC3=C2C#N)cc1OC (centres undefined)	none
Cc1ccccc1-c1nc(CS(=O)CC(=O)NCc2ccccc2)c(C)o1 (centres undefined)	none (no result: sEH activator, sEH inh)
Cc1ccc(O)c(-c2cc(-c3ccccc3C)[nH]n2)c1	PostGolgi ctrl 86.2
COc1ccc(Nc2ccc3nnc(-c4ccc(Br)cc4)n3n2)cc1	none
C=CCc1ccc(OCCOc2ccc(/C=N/n3cnnc3)cc2OCC)c(OC)c1	none
CCOC(=O)c1nnc(-c2ccc(C)cc2)nc1Oc1ccc(Cl)cc1Cl	PostGolgi ctrl 35.0
COc1ccc(NC2c3ccccc3C(=O)N2c2cccnc2)cc1Cl (centres undefined)	none (no result: sEH activator, sEH inh)
O=C(NC1CCCCC1)c1cccc(Cn2cc(Cl)cn2)c1	none
Cc1csc(NC(=O)Cc2c[nH]c3ccccc23)n1	Cav32 inh -4.1
CC(NC(=O)C12CC3CC(CC(C3)C1)C2)c1ccc2c(c1)OCCO2 (centres undefined)	Cav32 inh 3.5
COc1ccccc1NCC(O)Cn1c2ccccc2c2ccccc21 (centres undefined)	PostGolgi ctrl 57
CCCOc1ccc(C(=O)NNC(=S)NC(=O)c2cc(-c3ccc(Cl)cc3)nc3ccccc23)cc1	Cav32 inh -6.7
C=CCOc1cccc(C2C(C(=O)c3ccco3)=C(O)C(=O)N2CCN(CC)CC)c1 (centres undefined)	none (no result: sEH activator, sEH inh)
Cc1ccc(C(=O)NNC(=S)NC(=O)c2ccc(Cl)cc2)cc1	Cav32 inh -4.2
CCCNS(=O)(=O)c1cc(Br)cc2c1N(C(=O)CC)CC2	PostGolgi ctrl 34 (no result: sEH activator, sEH inh)
CN(Cc1ccccc1)Cc1nc2c(c(=O)n(C)c(=O)n2C)n1Cc1ccc(Cl)cc1	PostGolgi ctrl 31 (no result: Cav32 inh, sEH activator, sEH inh)
CC1CCCCN1C(=O)NC12CC3CC(CC(C3)C1)C2 (centres undefined)	sEH inh 87.4
CC1CCN(C(c2ccccc2)c2nnnn2C(C)(C)C)CC1 (centres undefined)	none (no result: sEH activator, sEH inh)
COc1cccc(NC(=O)Cn2c(=O)c3c(ncn3Cc3ccccc3)n(Cc3ccccc3)c2=O)c1	none
COCCNC(=O)c1c(NC(=O)c2nc(SC)ncc2Cl)sc2c1CCCC2	none
CCOC(=O)c1nnc(-c2ccc(C)cc2)nc1Sc1ccc(Cl)cc1	none
COCCn1nnnc1C(c1cccs1)N1CCN(c2cccc(C(F)(F)F)c2)CC1 (centres undefined)	Cav32 inh -5.4
CC1CCC(NC(=O)CN2C(=O)C3CCCN3c3ncc(Cl)cc32)CC1 (centres undefined)	Cav32 inh -6.54
Cc1ccccc1C(=O)NNC(=S)NC(=O)c1ccc(Cl)cc1Cl	Cav32 inh -4
O=C(/C=C/c1ccc(Cl)cc1)NCCSc1ccccc1	none (no result: Cav32 inh)
CCOc1ccc(N=c2scc(-c3ccccc3)n2CCO)cc1	none
Oc1ccc(Cl)cc1-c1cc(-c2ccco2)[nH]n1	PostGolgi ctrl 46.1 (no result: sEH activator, sEH inh)
Cc1cc(Nc2ccc(F)cc2)n2nc(C)nc2n1	none (no result: sEH activator, sEH inh)
